Records with an inconclusive call do not appear. Calls of active or inactive are those of the source. Rule for the calls: active = hit-call score of the fitted dose curve at least 0.9, where 1 is the maximum; inconclusive = response in the unintended direction; inactive = score below 0.9.

For test [1], the target named is human Matrix Metalloproteinase-9 (MMP9), MMP9 (gene 4318) (UniProt P14780). Description: NVS_ENZ_hMMP9: NovaScreen (NVS) Enzymatic Assay for human Matrix Metalloproteinase-9 (MMP9) (AID 2283190).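 Note: cell-free recombinant MMP9 protease activity read by fluorescent substrate signal; active means inhibition seen as loss of fluorescence signal versus DMSO.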 Summed up:
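Inhibition was scored as loss of fluorescence signal against DMSO controls. The recombinant protease was exposed to chemicals for 1 hour before reading; initial testing used 25 uM in duplicate.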

For test [2], the target named is human Phosphodiesterase 10 (PDE10), PDE10A (gene 10846) (UniProt Q9Y233). Description: NVS_ENZ_hPDE10: NovaScreen (NVS) Enzymatic Assay for human Phosphodiesterase 10 (PDE10) (AID 2283195). Summed up: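 Fluorescence/mobility-shift readout of PDE10A enzyme activity, taken 1 h post-dosing. Primary screen in duplicate at 25 uM; actives (e.g. ≥30% inhibition) retested as singleton concentration-response, top concentration 50 uM.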
human Phosphodiesterase 10 (PDE10), PDE10A (gene 10846), sequence (Q9Y233 whole entry, looked up): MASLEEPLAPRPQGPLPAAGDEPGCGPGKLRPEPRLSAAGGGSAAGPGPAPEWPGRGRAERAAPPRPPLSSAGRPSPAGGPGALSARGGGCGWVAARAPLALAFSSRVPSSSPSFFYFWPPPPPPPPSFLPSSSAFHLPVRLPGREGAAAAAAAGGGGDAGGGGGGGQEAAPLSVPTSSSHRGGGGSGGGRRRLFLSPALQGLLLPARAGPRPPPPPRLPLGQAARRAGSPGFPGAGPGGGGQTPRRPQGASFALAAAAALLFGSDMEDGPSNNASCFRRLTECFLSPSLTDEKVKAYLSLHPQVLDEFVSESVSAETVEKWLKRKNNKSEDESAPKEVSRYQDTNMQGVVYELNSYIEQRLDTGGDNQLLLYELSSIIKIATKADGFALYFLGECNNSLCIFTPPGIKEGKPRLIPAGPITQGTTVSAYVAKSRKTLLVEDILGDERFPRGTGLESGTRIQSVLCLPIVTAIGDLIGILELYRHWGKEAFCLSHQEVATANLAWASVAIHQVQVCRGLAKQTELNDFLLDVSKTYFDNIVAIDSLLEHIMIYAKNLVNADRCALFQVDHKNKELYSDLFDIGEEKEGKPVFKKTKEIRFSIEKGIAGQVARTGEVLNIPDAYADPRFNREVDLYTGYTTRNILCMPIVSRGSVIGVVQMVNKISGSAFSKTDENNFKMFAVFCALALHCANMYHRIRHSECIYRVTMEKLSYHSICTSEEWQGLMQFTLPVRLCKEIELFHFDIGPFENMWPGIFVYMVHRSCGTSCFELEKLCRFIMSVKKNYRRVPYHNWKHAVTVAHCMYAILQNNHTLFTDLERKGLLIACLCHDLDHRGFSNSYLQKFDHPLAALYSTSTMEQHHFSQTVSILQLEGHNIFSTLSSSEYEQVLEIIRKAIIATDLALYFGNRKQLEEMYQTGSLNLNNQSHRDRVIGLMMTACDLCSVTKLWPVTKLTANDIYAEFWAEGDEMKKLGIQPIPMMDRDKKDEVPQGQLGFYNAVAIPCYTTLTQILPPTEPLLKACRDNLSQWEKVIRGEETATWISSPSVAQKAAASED

Test [3] concerns the target sheep Cyclooxygenase-1 (Cox1), PTGS1 (gene 443551) (UniProt P05979). Briefly: NVS_ENZ_oCOX1: NovaScreen (NVS) Enzymatic Assay for sheep Cyclooxygenase-1 (Cox1) (AID 2283239).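 Note: actives reduce cyclooxygenase activity so potencies are for inhibitors.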 Summed up: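 Cell-free colorimetric assay of enzyme activity in a native extract of ovine seminal vesicles. Absorbance was read 0.66 hour after compound addition. Loss of signal relative to the DMSO negative control was scored, with actives from the 25 uM duplicate primary screen retested in concentration series.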

In test [4] the target is Muscarinic acetylcholine receptor M2 (Homo sapiens) (UniProt P08172). Briefly: NVS_GPCR_hM2: NovaScreen (NVS) G Protein-Coupled Receptor Assay for human Muscarinic, M2 Receptor (AID 2283273). Summed up: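 Cell-free radioligand binding using membranes from CHO cells expressing the receptor; filter-based scintillation counting after 1 hour of compound exposure. Loss of specific binding relative to DMSO baseline; primary screen at 25 uM in duplicate, actives then run in concentration series.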
Muscarinic acetylcholine receptor M2 (Homo sapiens), sequence (P08172 whole entry, looked up): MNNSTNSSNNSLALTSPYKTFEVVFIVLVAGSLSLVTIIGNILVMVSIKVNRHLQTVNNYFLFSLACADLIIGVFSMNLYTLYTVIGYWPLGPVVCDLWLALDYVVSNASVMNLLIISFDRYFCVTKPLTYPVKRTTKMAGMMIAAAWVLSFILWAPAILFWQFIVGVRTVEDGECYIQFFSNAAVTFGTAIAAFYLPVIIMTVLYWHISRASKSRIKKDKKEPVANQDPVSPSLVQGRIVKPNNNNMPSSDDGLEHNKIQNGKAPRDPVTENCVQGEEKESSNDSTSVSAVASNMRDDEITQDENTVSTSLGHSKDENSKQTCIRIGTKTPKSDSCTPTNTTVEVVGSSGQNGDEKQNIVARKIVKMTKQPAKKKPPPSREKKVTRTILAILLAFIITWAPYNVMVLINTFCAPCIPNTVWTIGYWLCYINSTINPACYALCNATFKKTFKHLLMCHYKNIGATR

Test [5] deals with human Thromboxane A2 Receptor (TXA2), TBXA2R (gene 6915) (UniProt P21731). Description: NVS_GPCR_hTXA2: NovaScreen (NVS) G Protein-Coupled Receptor Assay for human Thromboxane A2 Receptor (TXA2) (AID 2283282).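 Note: actives reduce bound radioligand signal relative to DMSO baseline.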 Summed up: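 Cell-free radioligand binding on membrane protein from human platelets; radioligand displacement read by filter-based scintillation counting after 1 h. Primary screen in duplicate at 25 uM, actives then run in concentration series; loss of signal versus DMSO.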
human Thromboxane A2 Receptor (TXA2), TBXA2R (gene 6915), sequence (P21731 whole entry, looked up): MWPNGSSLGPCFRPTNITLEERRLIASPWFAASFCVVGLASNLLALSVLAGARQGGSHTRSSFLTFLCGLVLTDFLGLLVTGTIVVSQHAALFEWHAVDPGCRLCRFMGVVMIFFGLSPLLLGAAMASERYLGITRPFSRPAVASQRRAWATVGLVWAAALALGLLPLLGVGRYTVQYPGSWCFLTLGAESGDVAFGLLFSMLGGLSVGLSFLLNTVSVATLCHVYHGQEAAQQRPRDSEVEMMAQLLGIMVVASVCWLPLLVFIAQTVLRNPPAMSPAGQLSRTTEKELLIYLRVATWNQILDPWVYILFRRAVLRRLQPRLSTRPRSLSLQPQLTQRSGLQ

The target of test [6] is human Neurokinin, NK2 Receptor, TACR2 (gene 6865) (UniProt P21452). Briefly: NVS_GPCR_hNK2: NovaScreen (NVS) G Protein-Coupled Receptor Assay for human Neurokinin, NK2 Receptor (AID 2283278).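 Note: actives reduce bound radioligand signal relative to DMSO baseline.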 Summed up: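 Filter-based scintillation counting measured radioligand bound to receptor extracted from CHO cells, 4 hours after compound addition. Chemicals screened first at 25 uM in duplicate, with actives retested in concentration series relative to DMSO.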
human Neurokinin, NK2 Receptor, TACR2 (gene 6865), sequence (P21452 whole entry, looked up): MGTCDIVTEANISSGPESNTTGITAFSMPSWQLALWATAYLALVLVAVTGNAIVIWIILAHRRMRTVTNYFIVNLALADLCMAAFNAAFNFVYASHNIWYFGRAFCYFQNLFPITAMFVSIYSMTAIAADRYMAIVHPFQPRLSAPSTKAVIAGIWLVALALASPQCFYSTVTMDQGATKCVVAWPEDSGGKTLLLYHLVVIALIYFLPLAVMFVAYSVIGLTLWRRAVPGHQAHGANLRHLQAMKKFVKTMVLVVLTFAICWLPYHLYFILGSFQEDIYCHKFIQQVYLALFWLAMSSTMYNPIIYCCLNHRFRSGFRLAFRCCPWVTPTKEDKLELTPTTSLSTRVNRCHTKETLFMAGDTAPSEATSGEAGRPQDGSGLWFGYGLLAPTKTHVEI

Test [7] concerns the target D(1A) dopamine receptor (Homo sapiens) (UniProt P21728). Briefly: NVS_GPCR_hDRD1: NovaScreen (NVS) G Protein-Coupled Receptor Assay for human Dopamine Receptor D1 (DRD1) (AID 2283269). Summed up: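 HEK293-derived receptor preparation; radioligand competitive displacement; 1 h; filtration + scintillation counting. DMSO = negative control/baseline. Primary: 25 uM, duplicate; secondary: concentration–response for actives.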

Test [8] addresses human Vascular Endothelial Growth Factor Receptor 1 (VEGFR1), FLT1 (gene 2321) (UniProt P17948). Briefly: NVS_ENZ_hVEGFR1: NovaScreen (NVS) Enzymatic Assay for human Vascular Endothelial Growth Factor Receptor 1 (VEGFR1) (AID 2283226). The procedure, abridged: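 Cell-free assay of recombinant human VEGFR1 kinase with substrate, measured 1 h after dosing; fluorescence with electrophoretic mobility-shift separation of substrate and product, referenced to DMSO; primary screen at 25 uM in duplicate, actives then run in concentration series.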

Test [9] concerns the target rat Constitutive Nitric Oxide Synthase (CNOS), Nos1 (gene 24598) (UniProt P29476). Briefly: NVS_ENZ_rCNOS: NovaScreen (NVS) Enzymatic Assay for rat Constitutive Nitric Oxide Synthase (CNOS) (AID 2283236). Summed up: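 Enzyme activity in rat brain membrane preparation, read 1 h after dosing by filter-based radiometric scintillation counting. Primary screen in duplicate at 25 uM; actives (e.g., ≥30% inhibition) then run in concentration-response up to 50 uM.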

Test [10] has as its system 5-hydroxytryptamine receptor 2C (pig). Description: NVS_GPCR_p5HT2C: NovaScreen (NVS) G Protein-Coupled Receptor Assay for pig Serotonin, 5-Hydroxytryptamine Receptor 2C (5HT2C) (AID 2283288). The procedure, abridged: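 Pig choroid plexus membranes; radioligand competitive binding, filter-based scintillation counting, read 1 h after dosing. Primary screen in duplicate at 25 uM; actives then run as concentration series; loss of signal versus DMSO baseline.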

For test [11], the target named is guinea pig Leukotriene D4 Receptor (LTD4), CYSLTR1 (gene 100135514) (UniProt Q2NNR5). Description: NVS_GPCR_gLTD4: NovaScreen (NVS) G Protein-Coupled Receptor Assay for guinea pig Leukotriene D4 Receptor (LTD4) (AID 2283248). The procedure, abridged: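 Radioligand displacement on guinea pig lung membranes, 1 h incubation, filtration and scintillation counting; DMSO as negative control. Duplicate 25 uM primary screen, then singleton concentration-response up to 50 uM.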

The target in test [12] is sheep Cyclooxygenase-2 (Cox2), PTGS2 (gene 443460) (UniProt P79208). Description: NVS_ENZ_oCOX2: NovaScreen (NVS) Enzymatic Assay for sheep Cyclooxygenase-2 (Cox2) (AID 2283231). Summed up: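 Ovine placental enzyme, cell-free; chemical added, 0.66 h, absorbance (colorimetric). Screen 25 uM in duplicate; ≥threshold hits titrated, top 50 uM. Inhibition = signal loss vs DMSO.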

Test [13] addresses guinea pig Opioid, Kappa 1 Receptor (OpiateK), OPRK1 (gene 100135587) (UniProt P41144). Description: NVS_GPCR_gOpiateK: NovaScreen (NVS) G Protein-Coupled Receptor Assay for guinea pig Opioid, Kappa 1 Receptor (OpiateK) (AID 2283252).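 Note: active means reduced radioligand binding relative to DMSO.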 Summed up: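 Guinea pig cerebellar membranes were incubated with a radioligand for 2 h after compound addition; bound radioactivity was read by filter-based scintillation counting. Loss of specific binding relative to DMSO baseline defined activity; primary screen at 25 uM in duplicate.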

The target in test [14] is human Adenosine A2a Receptor (AdoRA2a), ADORA2A (gene 135) (UniProt P29274). Briefly: NVS_GPCR_hAdoRA2a: NovaScreen (NVS) G Protein-Coupled Receptor Assay for human Adenosine A2a Receptor (AdoRA2a) (AID 2283256). The procedure, abridged:
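Cell-free radioligand binding on membranes from HEK293 expressing the receptor; competitive displacement read 1.5 h after dosing by filter-based scintillation counting. Primary screen in duplicate at 25 uM; actives followed in concentration series, with DMSO as baseline.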

Test [15] has as its target human Phosphoinositide 3-kinase alpha (PI3Ka), PIK3CA (gene 5290) (UniProt P42336). Briefly: NVS_ENZ_hPI3Ka: NovaScreen (NVS) Enzymatic Assay for human Phosphoinositide 3-kinase alpha (PI3Ka) (AID 2283196). Summed up: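 Chemicals were first screened at 25 uM in duplicate, then hits were run as concentration series up to 50 uM. Enzyme activity was measured by fluorescence after mobility-shift separation, with loss of signal relative to DMSO taken as activity.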

Test [16] has as its target human Adenosine A1 Receptor (AdoRA1), ADORA1 (gene 134) (UniProt P30542). Description: NVS_GPCR_hAdoRA1: NovaScreen (NVS) G Protein-Coupled Receptor Assay for human Adenosine A1 Receptor (AdoRA1) (AID 2283254). Summed up:
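Hum. cortical membranes + radioligand, cmpd 1 h; filtration, scintillation count. Readout = decrease vs DMSO. Primary 25 uM dup; hits → conc. series.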

Test [17] addresses human Serotonin, 5-Hydroxytryptamine Receptor 7 (5HT7), HTR7 (gene 3363) (UniProt P34969). Description: NVS_GPCR_h5HT7: NovaScreen (NVS) G Protein-Coupled Receptor Assay for human Serotonin, 5-Hydroxytryptamine Receptor 7 (5HT7) (AID 2283255).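 Note: hits reduce specific radioligand binding relative to DMSO.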 The procedure, abridged:
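Radioligand displacement on membranes from CHO cells expressing human 5HT7, 1 h incubation, filter-based scintillation counting. Primary screen used a single 25 uM concentration in duplicate; actives were followed up in concentration series.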

The target of test [18] is human Neuropeptide Receptor Y1 (NPY1), NPY1R (gene 4886) (UniProt P25929). Briefly: NVS_GPCR_hNPY1: NovaScreen (NVS) G Protein-Coupled Receptor Assay for human Neuropeptide Receptor Y1 (NPY1) (AID 2283276). Summed up: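 Cell-free radioligand binding using receptor extracted from SK-N-MC cells, 1 h incubation, filter-based scintillation counting. Primary screen single concentration 25 uM in duplicate; actives followed in concentration series. Loss of bound signal scored versus DMSO.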

human Adenosine A2a Receptor (AdoRA2a), ADORA2A (gene 135), sequence (P29274 whole entry, looked up): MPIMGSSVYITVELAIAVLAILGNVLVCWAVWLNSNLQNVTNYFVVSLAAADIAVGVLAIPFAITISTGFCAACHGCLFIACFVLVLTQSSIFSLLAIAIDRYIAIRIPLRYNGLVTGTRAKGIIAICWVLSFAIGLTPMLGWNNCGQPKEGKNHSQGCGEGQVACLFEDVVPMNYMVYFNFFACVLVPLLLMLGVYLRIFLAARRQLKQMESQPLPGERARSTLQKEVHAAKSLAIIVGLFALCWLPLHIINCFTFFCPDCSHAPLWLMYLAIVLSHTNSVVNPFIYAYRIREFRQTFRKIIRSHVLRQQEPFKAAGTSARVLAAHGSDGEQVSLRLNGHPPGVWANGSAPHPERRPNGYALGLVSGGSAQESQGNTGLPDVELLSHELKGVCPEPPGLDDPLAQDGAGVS
sheep Cyclooxygenase-1 (Cox1), PTGS1 (gene 443551), sequence (P05979 whole entry, looked up): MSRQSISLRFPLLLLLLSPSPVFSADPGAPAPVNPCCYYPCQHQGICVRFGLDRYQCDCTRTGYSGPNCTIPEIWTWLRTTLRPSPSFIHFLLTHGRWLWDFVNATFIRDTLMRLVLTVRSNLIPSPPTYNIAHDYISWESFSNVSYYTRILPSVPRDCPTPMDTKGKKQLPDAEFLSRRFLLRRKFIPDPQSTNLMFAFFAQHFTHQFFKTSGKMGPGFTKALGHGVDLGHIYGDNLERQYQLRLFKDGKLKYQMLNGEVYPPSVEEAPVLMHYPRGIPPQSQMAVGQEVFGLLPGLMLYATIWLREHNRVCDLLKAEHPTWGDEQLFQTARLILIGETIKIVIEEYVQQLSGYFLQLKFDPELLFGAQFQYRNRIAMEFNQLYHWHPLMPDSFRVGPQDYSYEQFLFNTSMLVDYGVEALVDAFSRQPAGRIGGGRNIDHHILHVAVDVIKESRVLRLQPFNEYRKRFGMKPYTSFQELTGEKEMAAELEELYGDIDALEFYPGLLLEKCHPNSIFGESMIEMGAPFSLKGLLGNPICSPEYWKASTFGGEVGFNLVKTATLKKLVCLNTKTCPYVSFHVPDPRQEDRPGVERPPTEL
guinea pig Opioid, Kappa 1 Receptor (OpiateK), OPRK1 (gene 100135587), sequence (P41144 whole entry, looked up): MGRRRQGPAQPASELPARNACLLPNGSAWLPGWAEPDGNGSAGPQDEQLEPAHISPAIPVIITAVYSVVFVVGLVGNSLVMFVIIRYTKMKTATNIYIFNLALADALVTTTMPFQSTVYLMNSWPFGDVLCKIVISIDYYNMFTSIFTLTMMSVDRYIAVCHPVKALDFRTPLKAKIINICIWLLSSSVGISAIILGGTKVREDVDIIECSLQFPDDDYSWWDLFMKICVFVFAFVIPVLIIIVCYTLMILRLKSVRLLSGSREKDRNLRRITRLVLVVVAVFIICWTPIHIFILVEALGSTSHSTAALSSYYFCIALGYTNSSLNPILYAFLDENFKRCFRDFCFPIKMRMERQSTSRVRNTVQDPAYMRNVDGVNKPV
D(1A) dopamine receptor (Homo sapiens), sequence (P21728 whole entry, looked up): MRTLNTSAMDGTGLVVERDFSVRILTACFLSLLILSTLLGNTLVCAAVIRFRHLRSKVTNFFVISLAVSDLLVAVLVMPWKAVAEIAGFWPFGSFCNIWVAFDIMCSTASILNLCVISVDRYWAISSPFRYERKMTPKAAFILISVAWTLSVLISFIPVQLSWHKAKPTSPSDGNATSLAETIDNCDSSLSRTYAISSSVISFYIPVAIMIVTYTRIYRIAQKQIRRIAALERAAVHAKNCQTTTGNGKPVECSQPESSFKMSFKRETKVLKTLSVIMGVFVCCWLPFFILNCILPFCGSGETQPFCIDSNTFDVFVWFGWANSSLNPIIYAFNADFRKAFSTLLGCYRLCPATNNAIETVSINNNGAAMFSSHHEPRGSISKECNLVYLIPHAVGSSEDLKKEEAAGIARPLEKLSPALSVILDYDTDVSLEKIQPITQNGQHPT
human Matrix Metalloproteinase-9 (MMP9), MMP9 (gene 4318), sequence (P14780 whole entry, looked up): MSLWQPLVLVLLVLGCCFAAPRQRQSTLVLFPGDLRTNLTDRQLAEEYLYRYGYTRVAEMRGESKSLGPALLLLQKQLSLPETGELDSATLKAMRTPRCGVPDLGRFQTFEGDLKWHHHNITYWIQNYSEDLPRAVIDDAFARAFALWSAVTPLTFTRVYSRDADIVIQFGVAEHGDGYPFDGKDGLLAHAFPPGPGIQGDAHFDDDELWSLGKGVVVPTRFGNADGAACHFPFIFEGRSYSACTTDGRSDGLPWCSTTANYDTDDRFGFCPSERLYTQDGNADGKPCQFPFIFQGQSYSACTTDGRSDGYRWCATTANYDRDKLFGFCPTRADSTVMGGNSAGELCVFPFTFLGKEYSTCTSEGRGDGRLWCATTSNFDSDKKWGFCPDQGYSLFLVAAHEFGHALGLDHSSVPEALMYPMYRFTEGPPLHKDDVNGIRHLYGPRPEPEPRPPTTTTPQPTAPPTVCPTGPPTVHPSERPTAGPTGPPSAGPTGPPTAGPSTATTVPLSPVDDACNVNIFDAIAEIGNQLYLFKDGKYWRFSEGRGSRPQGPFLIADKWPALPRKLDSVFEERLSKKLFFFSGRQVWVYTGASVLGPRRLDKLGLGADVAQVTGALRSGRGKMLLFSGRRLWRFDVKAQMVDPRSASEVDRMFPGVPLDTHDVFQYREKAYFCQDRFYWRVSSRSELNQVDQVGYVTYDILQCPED

`CCCSSCCC`: the AC50 (as a rule, the concentration giving half of the maximal activity seen) in [1] was 6.62 µM (active). Also, the compound was classed as inactive in test [2]. Consider `Cc1c(O)cccc1O`, for which the AC50 in test [1] was 25.5 µM (active); in test [3], 5.06 µM (active). Moreover, the result in [4] was inactive.

Consider `Cn1cccc1`, for which the AC50 in [2] is 5.59 µM (active).

Turning to `C=CC(=O)O[C@H]1C[C@@H]2CC[C@@]1(C)C2(C)C`, the AC50 in [2] is 3.57 µM (active).

As for `CC(C)=NNC(N)=S`, the result in test [5] was inactive. Take `CCOC(=O)/C=C\C(=O)OCC`: the outcome in test [6] and in test [5] was inactive.

`NNS(=O)(=O)c1ccc(Oc2ccc(S(=O)(=O)NN)cc2)cc1`: the call in [3] was inactive.

In the case of `Cc1cc(C)n(CO)n1`, the result in test [7] was inactive. Regarding `COC(=O)C=Cc1ccccc1`, the compound was classed as inactive in test [7]. On to `Nc1cccc(N)n1`, for which the outcome in [8] and in test [3] was inactive.

Regarding `C=C(C)C(=O)OCCCCCCCCCCCC`, the compound was called inactive in [7].

For `Cc1ccc([N+](=O)[O-])cc1N`, the AC50 in test [9] is 7.96 µM (active). For the same compound, in test [10], the result was inactive. For `CN1CCN(C)CC1`, the outcome in [11] was inactive. Regarding `C=C(C)C1CC=C(C)CC1` (configuration not stated), the AC50 in test [12] was 19.3 µM (active). On to `COC(OC)(C(=O)c1ccccc1)c1ccccc1`, for which the compound was classed as inactive in test [3]. The AC50 in test [13] was 13.6 µM (active). For `Cn1ccnc1`, the result in [14] was inactive. As for `c1ccc2sc(SSN3CCOCC3)nc2c1`, in test [6], the AC50 was 3.65 µM (active).

In the case of `CCC(C)c1ccccc1` (configuration not stated), the AC50 in test [5] was 2.46 µM (active). For the compound `CCOC(=O)C1=NN(c2ccc(Cl)cc2Cl)C(C)(C(=O)OCC)C1` (configuration not stated), the AC50 in test [13] was 14.3 µM (active). For the same compound, in test [5], the compound was called inactive.

Regarding `CCCCCCC=O`, in test [5], the outcome was inactive. With `CCCCCCCCC(CO)CCCCCC` (configuration not stated), in test [4], the outcome was inactive. Turning to `c1ccc(-c2nc3ccccc3[nH]2)cc1`, the compound was called inactive in [14]. In addition, the AC50 in [5] was 7.64 µM (active). Consider `Oc1ccc(/C=C/c2cc(O)cc(O)c2)cc1`, for which the result in [15], in test [16] and in [5] was inactive. Also, the AC50 in [3] was 7.5 µM (active); in test [14] it was 17.9 µM (active); in test [7], 25 µM (active); in test [6] it was 0.835 µM (active).

In the case of `Fc1ccc(Br)cc1`, the call in test [5] was inactive. As for `C1CNCCN1`, the compound was called inactive in test [17] and in [18]. For `Oc1c(Cl)cc(Cl)c(Cl)c1Cl`, the compound was called inactive in [3] and in test [5]. As for `CCC(C)C(=O)OC` (configuration not stated), in test [7], the half-maximal activity concentration (AC50) is 18.1 µM (active).

For `Nc1nc(N)nc(-c2ccccc2)n1`, in test [3], the result was inactive. Also, the AC50 in test [16] was 6.11 µM (active); in test [14], 3.01 µM (active). Take `Cc1cc(C)c(C=O)c(C)c1`: the result in test [7] was inactive. Same read-out and setting: the entry for `CC(c1cc(C(C)(C)C)cc(C(C)(C)C)c1O)c1cc(C(C)(C)C)cc(C(C)(C)C)c1O` is “inactive”.

With `CC(C)[N+](C)(CCOC(=O)C1c2ccccc2Oc2ccccc21)C(C)C`, the AC50 is 11.1 µM (active) in test [13], 0.00229 µM (active) in test [4] and 17.7 µM (active) in test [6].

The values above are taken from PubChem BioAssay (EPA / NIEHS).
